Measurements from the supplement of paper PMC11732987, “Enantioselective OTUD7B fragment discovery through chemoproteomics screening and high-throughput optimisation” (Communications Chemistry, 2025).
Unmarked numbers belong to inactive results.

What was measured:
Experiment in all cases: log2 ratio of Biotin-Ahx-Ub-VS probe labelling (fragment/DMSO); higher = less target engagement (more negative = stronger competition), active = hit call of the paper (q ≤ 0.05, log2 ratio ≤ -1)
Settings in all cases: compound concentration: 200 uM; treatment time: 3 h
[1] = biological target: T1, OTUD6B (UniProt Q8N6M0)
T1 sequence (whole entry): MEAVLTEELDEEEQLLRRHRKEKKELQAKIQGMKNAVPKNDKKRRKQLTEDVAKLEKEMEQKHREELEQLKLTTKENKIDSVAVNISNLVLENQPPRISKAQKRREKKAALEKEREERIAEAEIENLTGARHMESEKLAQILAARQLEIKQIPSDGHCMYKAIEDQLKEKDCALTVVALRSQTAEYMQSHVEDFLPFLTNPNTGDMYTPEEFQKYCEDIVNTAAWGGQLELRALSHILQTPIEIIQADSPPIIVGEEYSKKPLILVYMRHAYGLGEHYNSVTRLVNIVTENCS
In short: (§1)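 Average log2 ratios of fragment over vehicle were obtained by unpaired t-test from global-median-normalised Spectronaut label-free quantities. Proteins with ≥2 unique peptides were included. HEK293T lysate (495 µg per sample) was treated in triplicate with fragment at 200 µM or vehicle for 3 h, then with Biotin-Ahx-Ub-VS at 0.5 µM final for 1 h, and labelled DUBs were NeutrAvidin-enriched and run by diaPASEF LC-MS/MS.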

[2] = biological target: T2, OTUD7B (UniProt Q6GQQ9)
T2 sequence (whole entry): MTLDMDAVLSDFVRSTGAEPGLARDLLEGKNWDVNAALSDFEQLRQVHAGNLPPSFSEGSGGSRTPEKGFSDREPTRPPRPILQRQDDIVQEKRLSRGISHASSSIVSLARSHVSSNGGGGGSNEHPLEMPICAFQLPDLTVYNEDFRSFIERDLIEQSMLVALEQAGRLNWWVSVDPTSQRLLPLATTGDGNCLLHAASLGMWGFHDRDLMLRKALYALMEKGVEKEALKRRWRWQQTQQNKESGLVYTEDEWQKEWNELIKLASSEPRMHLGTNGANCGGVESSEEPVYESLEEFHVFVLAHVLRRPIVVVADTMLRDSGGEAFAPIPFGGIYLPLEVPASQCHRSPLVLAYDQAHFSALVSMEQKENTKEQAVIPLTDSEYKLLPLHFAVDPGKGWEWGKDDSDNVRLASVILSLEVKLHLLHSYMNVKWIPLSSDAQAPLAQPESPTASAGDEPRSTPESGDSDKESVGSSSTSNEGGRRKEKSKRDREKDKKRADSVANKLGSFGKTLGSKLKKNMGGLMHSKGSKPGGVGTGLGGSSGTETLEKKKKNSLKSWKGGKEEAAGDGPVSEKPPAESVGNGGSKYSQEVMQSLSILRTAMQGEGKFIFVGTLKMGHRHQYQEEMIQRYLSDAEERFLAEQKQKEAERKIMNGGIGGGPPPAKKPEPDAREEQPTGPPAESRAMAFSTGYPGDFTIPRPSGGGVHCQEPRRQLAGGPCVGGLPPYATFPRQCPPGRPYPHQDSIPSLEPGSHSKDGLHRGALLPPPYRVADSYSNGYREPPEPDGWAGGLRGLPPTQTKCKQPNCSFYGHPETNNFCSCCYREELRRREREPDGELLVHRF
In short: as §1

[3] = biological target: PRPF8 (UniProt Q6P2Q9)
In short: as §1

[4] = biological target: T3, PSMD7 (UniProt P51665)
T3 sequence (whole entry): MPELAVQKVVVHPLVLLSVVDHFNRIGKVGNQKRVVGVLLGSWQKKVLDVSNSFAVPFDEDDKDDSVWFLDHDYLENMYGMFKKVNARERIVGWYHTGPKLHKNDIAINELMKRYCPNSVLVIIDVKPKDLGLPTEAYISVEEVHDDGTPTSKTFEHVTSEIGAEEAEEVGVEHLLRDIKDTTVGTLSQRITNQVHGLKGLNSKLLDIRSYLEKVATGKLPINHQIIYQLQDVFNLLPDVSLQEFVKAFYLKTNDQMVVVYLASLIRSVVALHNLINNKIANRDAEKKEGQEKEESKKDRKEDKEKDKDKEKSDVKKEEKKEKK
In short: as §1

[5] = biological target: UCHL1 (UniProt P09936)
In short: as §1

[6] = biological target: T4, UCHL3 (UniProt P15374)
T4 sequence (whole entry): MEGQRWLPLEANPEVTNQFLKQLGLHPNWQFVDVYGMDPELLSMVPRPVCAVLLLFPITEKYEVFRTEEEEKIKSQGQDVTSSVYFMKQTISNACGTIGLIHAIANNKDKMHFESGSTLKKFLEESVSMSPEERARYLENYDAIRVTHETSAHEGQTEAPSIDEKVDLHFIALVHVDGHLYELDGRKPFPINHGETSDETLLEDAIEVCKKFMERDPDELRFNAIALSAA
In short: as §1

[7] = biological target: T5, UCHL5 (UniProt Q9Y5K5)
T5 sequence (whole entry): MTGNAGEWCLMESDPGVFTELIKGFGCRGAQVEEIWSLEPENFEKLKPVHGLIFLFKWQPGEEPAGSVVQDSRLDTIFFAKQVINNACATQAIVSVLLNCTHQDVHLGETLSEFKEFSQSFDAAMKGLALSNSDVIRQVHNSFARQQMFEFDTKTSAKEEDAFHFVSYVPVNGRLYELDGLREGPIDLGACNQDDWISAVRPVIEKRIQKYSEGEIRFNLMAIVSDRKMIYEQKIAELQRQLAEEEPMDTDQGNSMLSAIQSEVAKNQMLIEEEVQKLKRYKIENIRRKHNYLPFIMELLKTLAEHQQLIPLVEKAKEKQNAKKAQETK
In short: as §1

[8] = biological target: USP10 (UniProt Q14694)
In short: as §1

[9] = biological target: T6, USP15 (UniProt Q9Y4E8)
T6 sequence (whole entry): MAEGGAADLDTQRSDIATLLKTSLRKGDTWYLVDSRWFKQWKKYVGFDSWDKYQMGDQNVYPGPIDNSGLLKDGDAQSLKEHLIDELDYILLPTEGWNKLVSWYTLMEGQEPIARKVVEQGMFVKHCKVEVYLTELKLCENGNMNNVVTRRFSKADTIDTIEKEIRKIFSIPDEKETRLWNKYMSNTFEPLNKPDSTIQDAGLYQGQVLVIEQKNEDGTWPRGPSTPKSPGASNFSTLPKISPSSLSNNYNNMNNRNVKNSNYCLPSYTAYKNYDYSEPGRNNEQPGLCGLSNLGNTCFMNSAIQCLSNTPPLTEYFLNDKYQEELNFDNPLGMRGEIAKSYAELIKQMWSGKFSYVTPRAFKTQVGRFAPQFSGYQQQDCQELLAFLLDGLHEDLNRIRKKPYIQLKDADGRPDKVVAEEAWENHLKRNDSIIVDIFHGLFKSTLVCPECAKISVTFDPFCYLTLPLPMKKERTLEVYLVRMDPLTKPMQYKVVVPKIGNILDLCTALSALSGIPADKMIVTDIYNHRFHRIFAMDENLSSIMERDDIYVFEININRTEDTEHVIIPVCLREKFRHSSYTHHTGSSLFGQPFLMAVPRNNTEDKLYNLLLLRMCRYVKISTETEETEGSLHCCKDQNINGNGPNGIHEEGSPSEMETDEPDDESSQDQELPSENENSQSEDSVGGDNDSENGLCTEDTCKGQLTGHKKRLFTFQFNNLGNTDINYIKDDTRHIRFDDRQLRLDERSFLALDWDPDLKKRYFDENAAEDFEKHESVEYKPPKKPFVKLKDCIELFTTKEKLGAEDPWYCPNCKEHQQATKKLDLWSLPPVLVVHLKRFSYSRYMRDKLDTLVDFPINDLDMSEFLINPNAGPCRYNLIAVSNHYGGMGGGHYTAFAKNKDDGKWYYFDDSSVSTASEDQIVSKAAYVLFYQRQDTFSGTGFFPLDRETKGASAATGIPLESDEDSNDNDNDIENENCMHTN
In short: as §1

[10] = biological target: USP16 (UniProt Q9Y5T5)
In short: as §1

Chain of UCHL1 (P09936 whole entry, looked up): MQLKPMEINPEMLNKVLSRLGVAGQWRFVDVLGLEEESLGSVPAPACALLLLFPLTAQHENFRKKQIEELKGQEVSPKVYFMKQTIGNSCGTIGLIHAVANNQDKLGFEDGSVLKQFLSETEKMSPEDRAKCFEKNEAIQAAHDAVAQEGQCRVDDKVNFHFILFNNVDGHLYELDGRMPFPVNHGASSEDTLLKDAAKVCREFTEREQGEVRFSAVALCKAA
Chain of USP16 (Q9Y5T5 whole entry, looked up): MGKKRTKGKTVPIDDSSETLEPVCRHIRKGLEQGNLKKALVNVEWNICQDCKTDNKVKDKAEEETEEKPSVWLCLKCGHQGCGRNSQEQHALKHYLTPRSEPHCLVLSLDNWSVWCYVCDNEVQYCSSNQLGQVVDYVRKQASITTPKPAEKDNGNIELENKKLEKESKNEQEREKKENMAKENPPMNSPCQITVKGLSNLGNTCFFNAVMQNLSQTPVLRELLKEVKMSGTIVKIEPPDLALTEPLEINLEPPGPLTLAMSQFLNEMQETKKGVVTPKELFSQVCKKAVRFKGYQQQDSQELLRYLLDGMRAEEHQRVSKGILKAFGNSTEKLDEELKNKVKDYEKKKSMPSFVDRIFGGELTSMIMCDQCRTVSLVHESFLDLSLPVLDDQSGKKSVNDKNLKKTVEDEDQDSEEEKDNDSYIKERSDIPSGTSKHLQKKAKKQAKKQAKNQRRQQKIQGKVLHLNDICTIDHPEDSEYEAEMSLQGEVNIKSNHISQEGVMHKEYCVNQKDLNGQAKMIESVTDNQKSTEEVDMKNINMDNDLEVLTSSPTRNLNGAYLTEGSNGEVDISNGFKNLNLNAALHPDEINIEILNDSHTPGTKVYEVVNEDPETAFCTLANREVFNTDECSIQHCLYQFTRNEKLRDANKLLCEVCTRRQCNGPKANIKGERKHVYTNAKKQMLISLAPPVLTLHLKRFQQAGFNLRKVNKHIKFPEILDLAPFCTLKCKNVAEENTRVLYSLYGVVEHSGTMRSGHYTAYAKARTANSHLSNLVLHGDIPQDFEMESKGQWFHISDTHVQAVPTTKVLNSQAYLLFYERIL
Chain of USP10 (Q14694 whole entry): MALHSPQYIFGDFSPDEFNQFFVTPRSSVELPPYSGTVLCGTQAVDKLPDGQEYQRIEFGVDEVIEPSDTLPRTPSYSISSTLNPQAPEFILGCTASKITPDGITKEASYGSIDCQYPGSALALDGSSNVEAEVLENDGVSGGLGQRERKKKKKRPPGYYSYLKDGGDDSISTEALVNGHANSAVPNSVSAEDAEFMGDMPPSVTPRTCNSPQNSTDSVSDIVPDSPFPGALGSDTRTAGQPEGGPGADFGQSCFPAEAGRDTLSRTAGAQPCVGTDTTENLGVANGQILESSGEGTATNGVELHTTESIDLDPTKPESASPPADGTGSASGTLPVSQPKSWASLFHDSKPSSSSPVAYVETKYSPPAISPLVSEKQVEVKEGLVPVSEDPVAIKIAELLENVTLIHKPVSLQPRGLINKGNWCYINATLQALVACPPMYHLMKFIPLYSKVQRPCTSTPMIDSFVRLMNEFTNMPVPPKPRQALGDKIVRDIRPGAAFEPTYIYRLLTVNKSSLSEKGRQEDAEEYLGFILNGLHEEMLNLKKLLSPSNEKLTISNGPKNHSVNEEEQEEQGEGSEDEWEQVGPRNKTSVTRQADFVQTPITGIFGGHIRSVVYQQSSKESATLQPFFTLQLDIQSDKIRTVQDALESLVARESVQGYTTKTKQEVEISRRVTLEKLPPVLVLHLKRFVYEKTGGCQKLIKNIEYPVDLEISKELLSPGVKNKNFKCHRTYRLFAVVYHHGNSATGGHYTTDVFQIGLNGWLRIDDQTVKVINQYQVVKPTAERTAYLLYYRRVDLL

For `O=C(CCl)Nc1cccc2ncccc12`, the “log2 ratio of Biotin-Ahx-Ub-VS probe labelling” value (shortened to “log2 ratio”) [1] was -0.0779, the “log2 ratio” value [2] was -1 (active) and the “log2 ratio” value [3] was -0.308. The “log2 ratio” value [4] was -0.0733, the “log2 ratio” value [5] was -1.25 (active) and the “log2 ratio” value [6] was 0.101. The “log2 ratio” value [7] was -0.321, the “log2 ratio” value [8] was 0.0543 and the “log2 ratio” value [9] was -0.178. The “log2 ratio” value [10] was 0.52.
